The first experiment addresses Tyrosine-protein kinase SYK (Homo sapiens) (UniProt P43405). Particulars: at 1 µM.
With `COc1cccc(-n2cnc3c(N/N=C/c4ccncc4)ncnc32)c1`, the inhibition was -1.09%.
Still for that read-out and setting: next, `Fc1ccc(-c2ncn(C3CCNCC3)c2-c2ccnc(Oc3ccc(F)c(F)c3)n2)cc1`: -2.3%; `Cc1ccc(C(=O)NC2CCC2)cc1-c1ccc(C(=O)NCC2CC2)cc1`: 0.85%.
Regarding `C[C@@H](Oc1cc(-n2cnc3ccc(OC4CCN(C)CC4)cc32)sc1C(N)=O)c1ccccc1Cl`, the inhibition was determined as 2.16%.
For the compound `CCS(=O)(=O)c1ccc(OC)c(Nc2ncc(-c3ccccc3Cl)o2)c1`, the inhibition was 4.5%.
The same measure, in the same setting: next, `CCC(=O)Nc1ccc(C)c(-c2ccc(C(=O)NCC3CC3)cc2)c1`: 0.67%.
For `O=C(Nc1n[nH]c2cc(-c3cc(F)ccc3F)ccc12)C1CC1`, the inhibition turned out to be 1.24%.
On the same count and under the same terms, under `O=C1NC(=O)C(c2cccc(Cl)c2)=C1Nc1ccc(Cl)c(C(=O)O)c1` stands -0.32%; under `CS(=O)(=O)CCNCc1ccc(-c2ccc3ncnc(Nc4ccc(OCc5ccccc5)c(Br)c4)c3c2)o1`, -5.01%.
Regarding `COc1ccc2ncn(-c3cc(O[C@H](C)c4ccccc4Cl)c(C(N)=O)s3)c2c1`, the inhibition is -3.45%.
The same measure, in the same setting: under `Cc1ccc(C(=O)NC(C)C)cc1-c1ccc(C(=O)NCC2CC2)cc1` stands -0.36%; under `O=C(Nc1ccc(Oc2ccc3[nH]c(NC(=O)c4ccccc4)nc3c2)cc1)Nc1cc(C(F)(F)F)ccc1F`, -0.11%; under `C[C@@H](Oc1cc(-n2cnc3ccc(OCC4CCN(C)CC4)cc32)sc1C(N)=O)c1ccccc1Cl`, 2.34%.
Still for that read-out and setting: next, `COc1ccc2cc(-c3c(-c4ccncc4)nc(-c4ccc([S+](C)[O-])cc4C)n3C)ccc2c1` (stereo not drawn): 0.6%; `CCc1ccc(Oc2nccc(-c3c(-c4ccc(F)cc4)ncn3C3CCNCC3)n2)cc1`: 2.45%.
The same measure, in the same setting: next, `O=C(NCC1CC1)c1ccc(-c2cccc(C(=O)NC3CC3)c2)cc1`: -1.45%; `CS(=O)(=O)CCNCc1cc(-c2cc3c(Nc4ccc(OCc5cccc(F)c5)c(Cl)c4)ncnc3s2)cs1`: 1.7%.
With `Fc1ccc(-c2ncn(C3CCNCC3)c2-c2ccnc(Oc3ccc4c(c3)OCO4)n2)cc1`, the inhibition was -5.42%.
The same measure, in the same setting: under `NS(=O)(=O)c1ccc(N/N=C2\C(=O)Nc3ccc(C(=O)NCCCn4ccnc4)cc32)cc1` stands -1.66%; under `NC(=O)Cc1ccccc1Oc1nccc(-c2c(-c3ccc(F)cc3)ncn2C2CCNCC2)n1`, -0.38%; under `COc1cccc(/C=N/Nc2ncnc3c2cnn3-c2cccc(OC)c2)c1`, 0.04%.
In the case of `COc1ccc(-c2ccc3c(NC(=O)C4CC4)n[nH]c3n2)cc1`, the inhibition was -2.02%.
Turning to `Fc1ccc(-c2ncn(CCCN3CCOCC3)c2-c2ccncc2)cc1`, the inhibition is -1.02%.
Still for that read-out and setting: under `Fc1ccc(-c2c(-c3ccncc3)nc3n2CCS3)cc1` stands 1.49%; under `CN(C)c1ccc2c(c1)/C(=C/Nc1ccc(S(N)(=O)=O)cc1)C(=O)N2`, 0.31%; under `c1ccc(-c2n[nH]cc2-c2ccnc(-c3ccc(OCCN4CCOCC4)cc3)c2)nc1`, -0.16%.
The same measure, in the same setting: next, `COC(=O)Nc1nc2ccc(Sc3ccc(NC(=O)Nc4cc(C(F)(F)F)ccc4F)cc3)cc2[nH]1`: -0.54%; `COc1cc(Nc2ncc(-c3ccccc3)o2)cc(OC)c1OC`: -1.68%.
For `Fc1ccc(-c2nc3n(c2-c2ccncc2)CCS3)cc1`, the inhibition was 2.02%.
Same read-out and setting: next, `C#Cc1cccc(Nc2ncnc3ccc(OCCCCNCCS(C)(=O)=O)cc23)c1`: 0.39%; `COc1ccc(C2=C(N3CCc4ccccc43)C(=O)NC2=O)cc1`: 2.15%.
Regarding `COc1cc(N2CCN(C(C)C)CC2)ccc1Nc1nc(Nc2ccc(F)cc2C(=O)NC[C@@H](O)CO)c2cc[nH]c2n1`, the inhibition is -2.57%.
With `Fc1ccc(-c2ncn(C3CCNCC3)c2-c2ccnc(Oc3ccc(Oc4ccccc4)cc3)n2)cc1`, the inhibition came out at 3.37%.
Consider `CCc1cccc(CC)c1/C=C/c1cncc(C(=O)NC)c1`, for which the inhibition is -0.49%.

A further experiment deals with T1, Tyrosine-protein kinase Tec (Homo sapiens) (UniProt P42680).
T1 sequence (whole entry): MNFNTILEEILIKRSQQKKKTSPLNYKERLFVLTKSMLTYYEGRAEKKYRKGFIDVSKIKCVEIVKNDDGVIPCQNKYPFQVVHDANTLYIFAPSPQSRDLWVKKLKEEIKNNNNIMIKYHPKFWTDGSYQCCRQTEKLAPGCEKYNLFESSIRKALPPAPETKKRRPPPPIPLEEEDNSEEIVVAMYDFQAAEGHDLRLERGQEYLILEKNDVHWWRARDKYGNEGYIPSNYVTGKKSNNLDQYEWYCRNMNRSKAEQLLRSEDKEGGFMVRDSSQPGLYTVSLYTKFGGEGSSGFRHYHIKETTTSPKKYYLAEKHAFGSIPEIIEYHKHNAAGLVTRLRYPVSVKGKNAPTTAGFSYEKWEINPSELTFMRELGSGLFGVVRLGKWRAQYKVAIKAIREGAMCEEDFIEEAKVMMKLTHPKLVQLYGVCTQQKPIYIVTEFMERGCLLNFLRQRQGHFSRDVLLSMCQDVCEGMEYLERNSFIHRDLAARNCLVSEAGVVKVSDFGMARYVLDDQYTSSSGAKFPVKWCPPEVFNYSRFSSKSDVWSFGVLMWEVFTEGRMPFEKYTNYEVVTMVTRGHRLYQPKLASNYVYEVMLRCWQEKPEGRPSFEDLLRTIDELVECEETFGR
Particulars: at 0.1 µM.
Take `COc1cccc(-n2cnc3c(N/N=C/c4ccncc4)ncnc32)c1`: the inhibition is -2.49%.
Same read-out and setting: next, `Fc1ccc(-c2ncn(C3CCNCC3)c2-c2ccnc(Oc3ccc(F)c(F)c3)n2)cc1`: -2.35%.
The same measure, in the same setting: next, `Cc1ccc(C(=O)NC2CCC2)cc1-c1ccc(C(=O)NCC2CC2)cc1`: 3.37%; `C[C@@H](Oc1cc(-n2cnc3ccc(OC4CCN(C)CC4)cc32)sc1C(N)=O)c1ccccc1Cl`: 2.27%.
Same read-out and setting: next, `CCS(=O)(=O)c1ccc(OC)c(Nc2ncc(-c3ccccc3Cl)o2)c1`: 3.48%.
Consider `CCC(=O)Nc1ccc(C)c(-c2ccc(C(=O)NCC3CC3)cc2)c1`, for which the inhibition came to 3.13%.
For the compound `O=C(Nc1n[nH]c2cc(-c3cc(F)ccc3F)ccc12)C1CC1`, the inhibition came to 2.72%.
As to `O=C1NC(=O)C(c2cccc(Cl)c2)=C1Nc1ccc(Cl)c(C(=O)O)c1`, the inhibition was 3.38%.
Regarding `CS(=O)(=O)CCNCc1ccc(-c2ccc3ncnc(Nc4ccc(OCc5ccccc5)c(Br)c4)c3c2)o1`, the inhibition is -2.31%.
On to `COc1ccc2ncn(-c3cc(O[C@H](C)c4ccccc4Cl)c(C(N)=O)s3)c2c1`, for which the inhibition was -2.01%.
On the same count and under the same terms, next, `Cc1ccc(C(=O)NC(C)C)cc1-c1ccc(C(=O)NCC2CC2)cc1`: -2.75%.
Regarding `O=C(Nc1ccc(Oc2ccc3[nH]c(NC(=O)c4ccccc4)nc3c2)cc1)Nc1cc(C(F)(F)F)ccc1F`, the inhibition amounted to 4.86%.
On the same count and under the same terms, under `C[C@@H](Oc1cc(-n2cnc3ccc(OCC4CCN(C)CC4)cc32)sc1C(N)=O)c1ccccc1Cl` stands 6.45%.
The same measure, in the same setting: next, `COc1ccc2cc(-c3c(-c4ccncc4)nc(-c4ccc([S+](C)[O-])cc4C)n3C)ccc2c1` (stereo not drawn): 0.44%; `CCc1ccc(Oc2nccc(-c3c(-c4ccc(F)cc4)ncn3C3CCNCC3)n2)cc1`: 6.67%; `O=C(NCC1CC1)c1ccc(-c2cccc(C(=O)NC3CC3)c2)cc1`: 2.57%.
On to `CS(=O)(=O)CCNCc1cc(-c2cc3c(Nc4ccc(OCc5cccc(F)c5)c(Cl)c4)ncnc3s2)cs1`, for which the inhibition came to 7.25%.
Still for that read-out and setting: under `Fc1ccc(-c2ncn(C3CCNCC3)c2-c2ccnc(Oc3ccc4c(c3)OCO4)n2)cc1` stands 2.04%; under `NS(=O)(=O)c1ccc(N/N=C2\C(=O)Nc3ccc(C(=O)NCCCn4ccnc4)cc32)cc1`, 3.92%; under `NC(=O)Cc1ccccc1Oc1nccc(-c2c(-c3ccc(F)cc3)ncn2C2CCNCC2)n1`, 4.14%.
Take `COc1cccc(/C=N/Nc2ncnc3c2cnn3-c2cccc(OC)c2)c1`: the inhibition stood at 4.1%.
Consider `COc1ccc(-c2ccc3c(NC(=O)C4CC4)n[nH]c3n2)cc1`, for which the inhibition came out at 0.87%.
For `Fc1ccc(-c2ncn(CCCN3CCOCC3)c2-c2ccncc2)cc1`, the inhibition was -0.04%.
Take `Fc1ccc(-c2c(-c3ccncc3)nc3n2CCS3)cc1`: the inhibition was -1.67%.
The same measure, in the same setting: under `CN(C)c1ccc2c(c1)/C(=C/Nc1ccc(S(N)(=O)=O)cc1)C(=O)N2` stands 1.4%.
Still for that read-out and setting: under `c1ccc(-c2n[nH]cc2-c2ccnc(-c3ccc(OCCN4CCOCC4)cc3)c2)nc1` stands 3.84%.
On to `COC(=O)Nc1nc2ccc(Sc3ccc(NC(=O)Nc4cc(C(F)(F)F)ccc4F)cc3)cc2[nH]1`, for which the inhibition was 3.34%.
With `COc1cc(Nc2ncc(-c3ccccc3)o2)cc(OC)c1OC`, the inhibition was -2.02%.
Regarding `Fc1ccc(-c2nc3n(c2-c2ccncc2)CCS3)cc1`, the inhibition amounted to 0.9%.
Turning to `C#Cc1cccc(Nc2ncnc3ccc(OCCCCNCCS(C)(=O)=O)cc23)c1`, the inhibition was found to be 5.96%.
Still for that read-out and setting: next, `COc1ccc(C2=C(N3CCc4ccccc43)C(=O)NC2=O)cc1`: 5.51%; `COc1cc(N2CCN(C(C)C)CC2)ccc1Nc1nc(Nc2ccc(F)cc2C(=O)NC[C@@H](O)CO)c2cc[nH]c2n1`: 1.33%; `Fc1ccc(-c2ncn(C3CCNCC3)c2-c2ccnc(Oc3ccc(Oc4ccccc4)cc3)n2)cc1`: 7.61%.
Regarding `CCc1cccc(CC)c1/C=C/c1cncc(C(=O)NC)c1`, the inhibition came to 4.18%.

As a reminder, the inhibition is the relative decrease from the control value, in per cent.

For the origin of these results see ChEMBL document CHEMBL1961873, “Compounds: GSK PKIS; Assays: Nanosyn kinase panel” (2012).
